PI5P4K alpha inh = qHTS for Inhibitors of phosphatidylinositol 5-phosphate 4-kinase (PI5P4K); Phosphatidylinositol 5-phosphate 4-kinase type-2 alpha (Homo sapiens), P48426; PI5P4Kalpha enzyme, ADP-Glo luminescence, 60 min; hits give low values; max response, %; 1.2% of 330,000 active; AID 652105, 2013; active means max response of -50% or lower; inconclusive means between -30% and -50%; inactive means -30% or higher; further: value at the top dose of about 77 µM
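ADP-Glo luminescence end-point read after a 60 min room-temperature kinase reaction of PI5P4Kalpha plus substrate, initiated with ATP at 5 microM final. Buffer: 0.038 M HEPES pH 7.4, EGTA, 0.1% CHAPS, 5% DMSO.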
Rango dissoc inh = qHTS Assay for Inhibitors of RanGTP induced Rango (Ran-regulated importin-beta cargo) - Importin beta complex dissociation. 0.071% of 340,000 active. Biochemical FRET Rango-importin beta, RanGTP-induced dissociation. Potency, µM (series often up to 46.1 µM); calls by dose curve; further: nearly all actives have a fitted effect of over 45% in size
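FRET read at 45 min, room temperature: inhibitors block the CFP/YFP signal rise when RanGTP (0.6 uM Ran, 2 mM GTP, 0.2 uM RCC1) frees Rango (0.1 uM) from importin beta (0.25 uM). Pre-read after 5 min compound exposure flags interference.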
KAT2A inh = qHTS Assay for Inhibitors of GCN5L2; AID 504327, 2011; GCN5L2 HAT assay, ThioGlo1 CoA-SH fluorescence; 0.21% of 390,000 active; Potency, µM (top dose mostly 58.9 µM), most hits filed as inhibitors; Histone acetyltransferase KAT2A (Homo sapiens), Q92830
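Fluorescence readout, Ex340nm/Em540nm: ThioGlo1 (50uM final) reacts with free CoA thiol released as 20nM GCN5L2 acetylates H3(1-25) peptide (75uM) using acetyl-CoA (70uM). Compound and enzyme sat 15 min beforehand; 20 min room-temperature reaction.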
Rango complex inh = qHTS Assay for Inhibitors of Rango (Ran-regulated importin-beta cargo) - Importin beta complex formation; 0.031% of 340,000 active; Rango CFP/YFP FRET sensor + importin beta, 45 min; Importin subunit beta-1 (Homo sapiens), Q14974; Potency, µM (series often up to 92.2 µM); calls by dose curve; further: nearly all actives have a fitted effect of over 15% in size
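FRET biosensor (snurportin 1 IBB flanked by EYFP and cerulean), 50 nM, with compound 5 min, then 0.125 microM importin beta in PBS, 1 mM DTT, 0.02% Tween-20, 0.1% BSA. CFP/YFP ratio read after 45 min at room temperature; pre-read flags interference.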
VDR inh = Inhibitors of the vitamin D receptor (VDR): qHTS. 0.93% of 400,000 active. VDR-SRC2-3 peptide fluorescence polarization, 2 h. Potency, µM, actives largely listed as inhibitors
Target sequence (P11473 whole entry, looked up): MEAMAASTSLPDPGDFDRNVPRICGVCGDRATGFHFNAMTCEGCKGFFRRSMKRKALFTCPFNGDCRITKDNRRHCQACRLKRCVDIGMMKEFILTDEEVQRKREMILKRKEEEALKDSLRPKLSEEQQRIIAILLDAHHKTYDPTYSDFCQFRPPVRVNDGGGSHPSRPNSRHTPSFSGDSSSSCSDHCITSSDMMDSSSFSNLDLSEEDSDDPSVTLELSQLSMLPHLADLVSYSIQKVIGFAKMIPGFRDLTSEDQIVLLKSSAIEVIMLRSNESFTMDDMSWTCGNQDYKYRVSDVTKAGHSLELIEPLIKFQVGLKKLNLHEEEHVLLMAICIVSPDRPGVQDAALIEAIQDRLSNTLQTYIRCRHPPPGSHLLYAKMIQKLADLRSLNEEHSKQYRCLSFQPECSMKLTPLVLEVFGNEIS
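Two reagent solutions held at 4 deg C in the dark were dispensed, compounds pinned at 23 nl, and the mixture incubated 2 h at room temperature. Read-out: fluorescence polarization of VDR–SRC2-3 peptide binding.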
PLK1 PBD block = qHTS for Inhibitors of PLK1-PDB (polo-like kinase 1 - polo-box domain): Primary Screen; Plk1 PBD binding of FITC phosphopeptide, fluorescence polarization; 2.8% of 360,000 active; AID 720504, 2013; Potency, µM, actives largely listed as inhibitors; further: series mostly up to about 57 µM; nearly all actives have a fitted effect of over 65% in size
Each line names hits and unclear results; the compound was inactive in the other large screens; [ ] = another dose, or the depositor's remark. In the library only some 3.6% were active in any assay of this set; here they are far more common. Unless noted, the call rests on the fitted dose curve; in most records, active means well fitted curve in the direction sought with a large enough effect; inconclusive means small, poorly fitted or top-dose-only effect, or another doubt; inactive means no such curve, though single readings can be large; an effect the other way counts as inactive or inconclusive.

Cc1cccc(N2CCN(S(=O)(=O)c3ccc4c(c3)OCCO4)CC2)c1C	Rango dissoc inh 18µM[inhibitor], Rango complex inh inconclusive
Cc1ccc2nc(-c3cc(NC(=O)/C=C/c4ccccc4)ccc3Cl)oc2c1	none (no result: PI5P4K alpha inh, Rango dissoc inh, Rango complex inh, PLK1 PBD block)
CCOc1ccc(NC(=O)CC2C(=O)N(c3cccc(OC)c3)C(=O)N2CCOC)cc1 (stereo unspecified)	PLK1 PBD block 29.9µM
CC1CCC(NC(=O)CCc2cn(Cc3ccc(F)cc3)c3ccccc23)CC1 (stereo unspecified)	none (no result: PI5P4K alpha inh, Rango dissoc inh, Rango complex inh, PLK1 PBD block)
Cc1ccc2nc(N)[nH]c(=O)c2c1Sc1ccncc1	none (no result: PI5P4K alpha inh, Rango dissoc inh, Rango complex inh, PLK1 PBD block)
Cc1ccc(NC(=O)/C(C#N)=C(\N)C(Cl)(Cl)Cl)nc1	Rango dissoc inh inconclusive, Rango complex inh inconclusive, VDR inh inconclusive, PLK1 PBD block 24µM
Cc1c(C(=O)NCc2ccc3c(c2)OCCO3)sc(=O)n1Cc1ccc2c(c1)OCO2	none (no result: Rango dissoc inh, KAT2A inh, Rango complex inh, VDR inh)
O=C(/C=C/c1cccs1)N1CCN(c2ccc(F)cc2)CC1	none
CC1Cc2cc(S(=O)(=O)CCC(=O)NC3CCCCC3)ccc2N1C(=O)C1CC1 (stereo unspecified)	none
C[C@@H](C(=O)Nc1nc(-c2ccccn2)cs1)N1C(=O)C2CCCCC2C1=O (stereo partly specified)	PI5P4K alpha inh -56, KAT2A inh inconclusive, VDR inh inconclusive, PLK1 PBD block 17µM
CC(=O)NCc1ccc(S(=O)(=O)NC(C)CCc2ccccc2)cc1 (stereo unspecified)	none
COc1ccccc1/C=C1/C(=O)N(c2ccccc2)N=C1C	VDR inh inconclusive, PLK1 PBD block 2.7µM
Cc1ccc(CSc2cn(CC(=O)N3CCCCCC3)c3ccccc23)cc1	none (no result: PI5P4K alpha inh, Rango dissoc inh, Rango complex inh, PLK1 PBD block)
O=C(CN1C(=O)c2ccccc2S1(=O)=O)Nc1ncc([N+](=O)[O-])s1	PI5P4K alpha inh inconclusive, PLK1 PBD block 19µM
Cc1ccc(-n2ncc(C(=O)NCCN3CCN(C)CC3)c2C2CCN(C(=O)OC(C)(C)C)CC2)c(C)c1	none (no result: PI5P4K alpha inh, Rango dissoc inh, Rango complex inh, PLK1 PBD block)
CCn1c(C)cc(/C=C2/SC(=S)N(CC(=O)O)C2=O)c1C	Rango dissoc inh inconclusive, Rango complex inh inconclusive
Cc1cc(NC(=O)CSc2nc(N)c(NC(=O)c3ccco3)c(=O)[nH]2)no1	VDR inh inconclusive, PLK1 PBD block 30µM
CC(C)(C)c1ccc(C(=O)/C(C#N)=C/c2cccs2)cc1	PLK1 PBD block 7.5µM
O=C(CNC1CCCCCC1)c1cccs1	VDR inh inconclusive, PLK1 PBD block 30µM
O=C(CSc1ccccc1Cl)c1ccco1	VDR inh inconclusive, PLK1 PBD block 21µM
CCC(C)Nc1nc(N)c([N+](=O)[O-])c(NCc2ccccc2)n1 (stereo unspecified)	PLK1 PBD block 30µM
Fc1cccc(CSc2nc(NCCc3ccccc3)c3ccccc3n2)c1	none (no result: PI5P4K alpha inh, Rango dissoc inh, Rango complex inh, PLK1 PBD block)
CCn1c(-c2ccc(C)cc2)n[nH]c1=S	none
COc1cc(/C=C2\SC(=S)N(CC(=O)O)C2=O)ccc1OS(=O)(=O)c1ccc(C)cc1	VDR inh inconclusive, PLK1 PBD block 21.2µM
CS(=O)(=O)c1cccc(-c2nnc(NC(=O)c3ccc4c(c3)OCCO4)o2)c1	none (no result: PI5P4K alpha inh, Rango dissoc inh, Rango complex inh, PLK1 PBD block)
CC1CCCC(C)N1CCCNC(=O)C(=O)Nc1ccc2nc3n(c(=O)c2c1)CCCCC3 (stereo unspecified)	PLK1 PBD block 27µM
CCOC(=O)C(C)Sc1ccc2nnc(-c3ccc(OCC)cc3)n2n1 (stereo unspecified)	none (no result: PI5P4K alpha inh, Rango dissoc inh, KAT2A inh, Rango complex inh, PLK1 PBD block)
CC1CCC(NC(=O)CCS(=O)(=O)c2ccc3c(c2)CC(C)N3C(=O)C2CC2)CC1 (stereo unspecified)	PLK1 PBD block 29.9µM
COC(CNC(=O)c1cccnc1)OC	none
CCCCC(=O)Nc1cccc(-c2nc3ccccc3s2)c1	none (no result: PI5P4K alpha inh, Rango dissoc inh, Rango complex inh, PLK1 PBD block)
C/C=C\C=C\C(=O)Nc1cccc(C2=NOC3(C2)C[C@H](C(N)=O)N(C(=O)c2ccccc2C(=O)c2ccccc2)C3)c1 (stereo partly specified)	PI5P4K alpha inh -52

Compound activity as filed in PubChem BioAssay.
